Each structure is given as a SMILES string.

For one test, the target named is Solute carrier family 2, facilitated glucose transporter member 1 (Homo sapiens) (UniProt P11166). Nature of the test: ST_JUDE_LEISH: Cytotoxicity at 2uM final concentration against transgenic Leishmania Mexicana promastigotes LmGLUT1 that are glucose transport deficient and complemented with the human glucose transporter GLUT1. Activity is measured by DNA content using SYBR green in vitro. Type of test: functional.
Sequence of Solute carrier family 2, facilitated glucose transporter member 1 (Homo sapiens) (P11166 whole entry): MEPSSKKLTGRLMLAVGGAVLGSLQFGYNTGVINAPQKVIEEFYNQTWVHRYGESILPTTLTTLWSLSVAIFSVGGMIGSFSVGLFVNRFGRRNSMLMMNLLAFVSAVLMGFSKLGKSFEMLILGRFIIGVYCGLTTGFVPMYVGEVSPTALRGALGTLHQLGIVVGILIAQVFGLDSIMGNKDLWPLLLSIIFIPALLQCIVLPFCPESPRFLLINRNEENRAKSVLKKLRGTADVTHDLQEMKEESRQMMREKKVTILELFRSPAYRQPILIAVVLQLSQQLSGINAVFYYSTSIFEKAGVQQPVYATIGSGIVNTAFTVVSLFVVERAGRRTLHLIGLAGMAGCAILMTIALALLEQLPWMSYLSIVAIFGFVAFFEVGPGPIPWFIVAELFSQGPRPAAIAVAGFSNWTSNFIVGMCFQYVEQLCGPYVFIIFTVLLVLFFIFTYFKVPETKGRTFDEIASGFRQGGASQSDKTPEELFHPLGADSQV
Take `Nc1ccc2[nH]cc(C3CCN(CC4CCC(NC(=O)/C=C/c5ccc(Cl)c(Cl)c5)CC4)CC3)c2n1` (stereo unspecified): the inhibition (usually the change of the read-out against control, counted positive when it falls) is -2.2%. Consider `O=C(N[C@H]1CCN(Cc2ccc(OCCN3CCCC3)c(Cl)c2)C1)c1ccc(Cl)c(Cl)c1`, for which the inhibition is 8.03%. Take `Cc1cccc2nc(-c3cccc(-c4cccc(CN5CCCC5CN)c4)c3)[nH]c12` (stereo unspecified): the inhibition was -0.26%. On to `Cc1ccc(OC2CCN(c3ccc(C(=O)NC4CC4)cn3)CC2)cc1`, for which the inhibition was 0.24%.

As for `O=C(Nc1cccc(C(F)(F)F)c1)c1ccc(S(=O)(=O)NC2CCN(CC3CCCCC3)C2)cc1` (stereo unspecified), the inhibition stood at 3.79%.

`Cc1cc(Oc2ccc(-n3ccnc3)cc2)nc(N2CCN(CCCN3CCCC3)CC2)n1`: the inhibition amounted to 4%. Same read-out and setting: as for `C[C@H](Cc1ccc(OCCCCCCOc2ccc(C[C@@H](C)NC(=O)[C@H](O)c3cccc(Cl)c3)cc2)cc1)NC[C@H](O)c1cccc(Cl)c1`, the figure is 7.21%; as for `O=C(Nc1cccc(CN2CCCN(Cc3ccc(O)cc3)CC2)c1)c1cccc(C(F)(F)F)c1`, 10.5%; as for `CCOc1ccccc1NC(=O)C(Sc1nc(C)cc(C)c1C#N)c1ccccc1` (stereo unspecified), 6.11%.

As to `N#Cc1cccc(NC(=O)Nc2ccc(CC(=O)N3CCc4cc(Cl)c(N5CCN(C/C=C/c6ccccc6)CC5)cc43)cc2)c1`, the inhibition was determined as 2.33%.

On to `Cc1cccc(CN2CCCC3(CCN(Cc4ccccc4O)C3)C2)c1` (stereo unspecified), for which the inhibition amounted to 2.62%.

Another test deals with Hexose transporter 1 (Plasmodium falciparum) (UniProt O97467). Nature of the test: ST_JUDE_LEISH: Cytotoxicity at 2uM final concentration against transgenic Leishmania Mexicana promastigotes LmPfHT that are glucose transport deficient and complemented with the Plasmodium falciparum hexose transporter. Activity is measured by DNA content using SYBR green in vitro. Type of test: functional.
Regarding `O=C(CSc1nnc(-c2ccccc2Br)[nH]1)c1c[nH]c2ccccc12`, the inhibition was -0.7%. Still for that read-out and setting: as for `CN1CCC(N(Cc2ccc(N3CCN(Cc4c[nH]c5ccc(Cl)cc45)CC3)nc2)C2CC2)CC1`, the figure is 4.81%; as for `C[C@H]1CN(Cc2cccc(-c3cc(CNC(=O)c4cccc(CN5CCN(C/C=C/c6ccccc6)CC5)c4)ccc3F)c2)CCN1`, 10.6%; as for `Cc1ccc(C(=O)Nc2cccc(CN3CCCN(Cc4ccc(O)cc4)CC3)c2)s1`, 0.41%. On the same count and under the same terms, with `N#Cc1ccc(NC2(C(=O)N3CCN(c4cccc(Cl)c4)CC3)CC2)c2ccccc12` the figure was 2.36%; with `COc1cc(C(=O)NCCCN2CCN(c3cccc(Cl)c3)CC2)ccc1-c1nc2cc(Cl)c(F)cc2[nH]1`, 0.6%; with `O=C(/C=C/c1ccc(Cl)c(Cl)c1)N1CCC(CCN2CCC(c3c[nH]c4ccccc34)CC2)CC1`, 0.94%. Still for that read-out and setting: with `S=C(NCCCCCN1CCC(c2c[nH]c3ccccc23)CC1)Nc1cccc(I)c1` the figure was 1.62%; with `c1ccc(-c2cc(NCCCCNc3cc(-c4ccccc4)nc4ccccc34)c3ccccc3n2)cc1`, 7.17%; with `CN(C)c1ccc(CN2CCCCC(NC(=O)c3cc(-c4ccccc4F)cs3)C2)cc1` (stereo unspecified), -0.62%. For `COc1ccc(Nc2nc(NC3CCN(Cc4ccccc4)CC3)cc(-c3ccncc3)n2)cc1`, the inhibition was -0.17%. With `Cc1cc(C)c2oc(-c3cccc(NC(=O)c4ccc([N+](=O)[O-])o4)c3C)nc2c1`, the inhibition was 10.4%. Still for that read-out and setting: with `Cn1cncc1C(=O)Nc1ccc(-c2cccc(-c3nc4cc(F)ccc4[nH]3)c2)cc1` the figure was 3.21%; with `FC(F)(F)c1ccc2[nH]c(-c3cccc(-c4cccc(CNCC5CCCO5)c4)c3)nc2c1` (stereo unspecified), 3.63%.

Consider `CC(=O)Nc1nnc(SCc2c(C)cc(C(C)(C)C)cc2C)s1`, for which the inhibition is -2.97%. As for `O=C(Nc1ccc(Cn2ncc(N3CCCNCC3)c(Cl)c2=O)cc1)Nc1cccc(Oc2ccccc2)c1`, the inhibition is 2.39%. `O=C([C@H]1CCCCN1c1ccc([N+](=O)[O-])c2ccccc12)N1CCN(c2ncccn2)CC1`: the inhibition was 3.05%. On to `O=C(NC(Nc1ccc([N+](=O)[O-])cc1)C(Cl)(Cl)Cl)c1ccc(Cl)cc1` (stereo unspecified), for which the inhibition was -3.03%.

In the case of `CN1CCN(CC(=O)Nc2ccc(-c3ccc(-c4nc5cc(C(F)(F)F)ccc5[nH]4)s3)cc2)CC1`, the inhibition was determined as 1.22%. The same measure, in the same setting: with `CCc1cc(CNC2CCN(CCc3c(F)cnc4ccc(OC)nc34)CC2)cc2c1OCCO2` the figure was 34.5%; with `CCN(CC)S(=O)(=O)c1ccc(Cl)c(C(=O)Nc2ccc3nc(C)sc3c2)c1`, -0.92%. As for `COc1cc(OC)cc(C(=O)Nc2cccc(-c3cn4ccc(C)cc4n3)c2)c1`, the inhibition was found to be 2.27%. Same read-out and setting: as for `c1cc(CNCCc2ccncc2)cc(-c2ccc(-c3nc4ccccc4[nH]3)s2)c1`, the figure is -0.86%; as for `C[C@H](Cc1ccc(CCc2ccc(C[C@@H](C)NC[C@H](O)c3cccc(Cl)c3)cc2)cc1)NC[C@H](O)c1cccc(Cl)c1`, 10.7%; as for `Nc1nc(N)c2cc(Cc3ccc([N+](=O)[O-])cc3)cnc2n1`, 0.37%. In the case of `CCCc1ccc(NC(=O)c2ccc(CN3CCCN(CC4CCCCC4)CC3)cc2)cc1`, the inhibition is 7.86%. In the case of `CN(CC(=O)Nc1ccc(F)c(F)c1F)c1ncnc2sc(-c3ccccc3)cc12`, the inhibition was 4.09%.

With `COc1cc2ccccc2cc1CNCCCCCCNCc1cc2ccccc2cc1OC`, the inhibition was found to be 6.05%.

For `CN1CCN(Cc2c(O)ccc3c(=O)c(Oc4ccc(C(C)(C)C)cc4)c(C(F)(F)F)oc23)CC1`, the inhibition came out at 74.1%. Turning to `Nc1ccc2[nH]cc(C3CCN(CC4CCC(NC(=O)/C=C/c5ccc(Cl)c(Cl)c5)CC4)CC3)c2n1` (stereo unspecified), the inhibition is -0.28%. For the compound `O=C(N[C@H]1CCN(Cc2ccc(OCCN3CCCC3)c(Cl)c2)C1)c1ccc(Cl)c(Cl)c1`, the inhibition was 16.6%.

Consider `Cc1cccc2nc(-c3cccc(-c4cccc(CN5CCCC5CN)c4)c3)[nH]c12` (stereo unspecified), for which the inhibition is -1.1%.

For the compound `Cc1ccc(OC2CCN(c3ccc(C(=O)NC4CC4)cn3)CC2)cc1`, the inhibition was 2.06%. As to `O=C(Nc1cccc(C(F)(F)F)c1)c1ccc(S(=O)(=O)NC2CCN(CC3CCCCC3)C2)cc1` (stereo unspecified), the inhibition is 3.31%.

As for `Cc1cc(Oc2ccc(-n3ccnc3)cc2)nc(N2CCN(CCCN3CCCC3)CC2)n1`, the inhibition was 5.53%. On the same count and under the same terms, with `C[C@H](Cc1ccc(OCCCCCCOc2ccc(C[C@@H](C)NC(=O)[C@H](O)c3cccc(Cl)c3)cc2)cc1)NC[C@H](O)c1cccc(Cl)c1` the figure was 5.41%. Consider `O=C(Nc1cccc(CN2CCCN(Cc3ccc(O)cc3)CC2)c1)c1cccc(C(F)(F)F)c1`, for which the inhibition amounted to 9.62%.

In the case of `CCOc1ccccc1NC(=O)C(Sc1nc(C)cc(C)c1C#N)c1ccccc1` (stereo unspecified), the inhibition stood at 3.77%.

Regarding `N#Cc1cccc(NC(=O)Nc2ccc(CC(=O)N3CCc4cc(Cl)c(N5CCN(C/C=C/c6ccccc6)CC5)cc43)cc2)c1`, the inhibition worked out at 4.39%. With `Cc1cccc(CN2CCCC3(CCN(Cc4ccccc4O)C3)C2)c1` (stereo unspecified), the inhibition was 1.27%.
